Pf growth 96h – Primary qHTS for delayed death inhibitors of the malarial parasite plastid, 96 hour incubation | AID 504834, 2011 | P. falciparum luciferase reporter growth, 96 h | actives 6.9% (n = 320,000) | Potency, µM (highest dose often 28.7 µM), without a hit: at the highest dose activity change, negative = inhibition, usual class: inhibitors; also: % is scaled to controls: 0 for no effect and ±100 for the full control effect
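Luminescence readout: decreased luciferase signal marks inhibited growth of reporter-expressing P. falciparum in infected red cells (2% hematocrit, 0.05% parasitemia final), exposed to compound two generations (96 h, 37 C, 5% CO2).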
Pf growth 48h – Primary qHTS for delayed death inhibitors of the malarial parasite plastid, 48 hour incubation | P. falciparum luciferase growth in erythrocytes, 48 h | Potency, µM (series often up to 28.7 µM), for inactives: top-dose activity change, negative = inhibition, actives largely listed as inhibitors | actives 5.9% (n = 310,000); also: % is scaled to controls: 0 for no effect and ±100 for the full control effect
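Luminescence readout; reporter = integrated firefly luciferase in P. falciparum. RBC culture at 2% hematocrit, 0.1% parasitemia final, 37 C/5% CO2; decreased signal taken as growth inhibition.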
HCV inhibitor – qHTS Assay for Inhibitors of Hepatitis C Virus (HCV); Huh7.5.1 HCVcc-Cre infection, luciferase reporter, 44 h; AID 651820, 2012; Potency, µM (top dose mostly 41.8 µM), for the others: top-dose activity change, negative = inhibition, hits mostly inhibitors; actives 3.4% (n = 340,000); also: % is scaled to controls: 0 for no effect and ±100 for the full control effect
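Cells (1,000/well) were plated 4 h before compound, then infected with HCVcc-Cre virus (~0.5 moi). After 44 h further culture, infection was read as luciferase luminescence following a 15 min substrate incubation at room temperature.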
AMA1-RON2 inh – qHTS for Inhibitors of AMA1-RON; Towards Development of Antimalarial Drug Lead: Primary Screen. Plasmodium falciparum AMA1 (3D7) - RON2 peptide interaction. AlphaScreen AMA1-biotinylated RON2 peptide binding. Potency, µM (titrated, usually from 58.2 µM), without a hit: at the top dose activity change, negative = inhibition, most hits filed as inhibitors. actives 0.2% (n = 360,000). AID 720542, 2013;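 also: 0% = vehicle wells and -100% = peptide control; nearly all actives have a fitted effect of over 45% in size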
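AMA1 (3D7) with his tag at 25 nM final met compounds first, then biotinylated RON2 peptide at 25 nM; detection used donor plus acceptor beads, 10 µg/mL apiece, read by AlphaScreen after 30 min at room temperature.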
NS1 inh – qHTS Assay for Inhibitors of Influenza NS1 Protein Function. Potency, µM (series often up to 46.1 µM), for inactives: top-dose activity, positive = more growth. actives 0.4% (n = 270,000). AID 2326, 2010; calls by dose curve; also: actives are rising curves; nearly all actives have a fitted effect of over 50% in size
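S. cerevisiae expressing influenza A NS1, grown in glucose, washed, then diluted 1:100 into pH 6.0 -URA galactose medium with 23 nl compound. Growth recovery read as OD600; NS1-free strain serves as control.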
SARS PLpro yeast – qHTS of Yeast-based Assay for SARS-CoV PLP | S. cerevisiae expressing SARS-CoV PLpro, growth rescue | Potency, µM (doses to about 32.9 µM), for inactives: at the top dose activity, positive = growth rescue, most hits filed as activators | actives 0.19% (n = 330,000) | AID 485353, 2010; calls by dose curve; also: 0% is about no effect; nearly all actives have a fitted effect of over 55% in size
Starred values were filed as active, the others as inactive; ? = inconclusive; . = not tested or not shown; ! = not confirmed by another sample; [ ] = remark or other dose. In the library only some 12% were active in any assay of this set; here they are far more common. Unless noted, calls follow the shape of the dose curve; as a rule, active = well fitted curve in the direction sought with a large enough effect; inconclusive = small, poorly fitted or top-dose-only effect, or another doubt; inactive = no such curve, though single readings can be large; an effect the other way counts as inactive or inconclusive. Potency is read from the fitted curve at half-maximal effect.

SMILES | Pf growth 96h | Pf growth 48h | HCV inhibitor | AMA1-RON2 inh | NS1 inh | SARS PLpro yeast
Cc1cccc2cc3c(nc12)SC(=NCC1CCCO1)N(Cc1ccco1)C3 (centres undefined) | -6% | 4.1µM* | ? | -4% | 22% | -14%
Oc1ccccc1CNc1nc2ccccc2n1CCN1CCCCC1 | -21% | 2.9µM* | -6% | -13% | -4% | 9%
CC(=O)NC1=C(Nc2ccc(N(C)C)cc2)C(=O)c2ccccc2C1=O | ? | ? | ? | -4% | 7% | -3%
Cc1ccc(-c2csc(NCCn3c(-c4ccncc4)nc4ccccc43)n2)cc1 | 0% | -4% | ? | -17% | 13% | -12%
CN(CC(=O)Nc1cc(S(=O)(=O)N2CCCC2)ccc1Cl)Cc1cccs1 | -18% | ? | 6.3µM* | 32% | 2% | 0%
CCN1C(=O)CC(Sc2ccccc2C(=O)O)C1=O (centres undefined) | . | -81% | 8% | 6% | 8% | -1%
Fc1ccc(-c2[nH]ncc2CN2CCN(c3ccc(F)cc3)CC2)cc1 | 7% | 5% | 9% | ? | -1% | -1%
O=C(NCCc1c[nH]c2ccccc12)c1cc(S(=O)(=O)N2CCCCC2)ccc1N1CCOCC1 | 66% | 7.4µM* | 14% | -13% | -30% | 7%
COc1cccc(-n2c(N)c(C(=O)Nc3c(C)n(C)n(-c4ccccc4)c3=O)c3nc4ccccc4nc32)c1 | -23% | ? | 4% | -6% | 6% | 0%
COC(=O)c1ccccc1-c1c2ccc(=N)cc-2oc2cc(N)ccc12 | 0.33µM* | 1.3µM* | ? | 15% | . | -1%
O=C(CSc1nnc(-c2ccccc2)c(-c2ccccc2)n1)NCC1CCCO1 (centres undefined) | . | . | ? | -15% | . | 2%
COc1ccc(NC(=O)c2cc3ccccc3o2)cc1S(=O)(=O)N1CCCCC1 | . | . | ? | -19% | . | 1%
COc1cc(C2C3=C(CCCC3=O)Nc3[nH]n(-c4ccccc4)c(=O)c32)ccc1O (centres undefined) | ? | 5.2µM* | ? | -21% | 10% | 4%
COc1ccc(C(=O)c2ccccc2)c(O)c1 | 15µM*! | ? | -19% | 6% | 4% | -3%
Cc1nn(C)c2ncc(C(=O)c3ccccc3O)cc12 | -8% | -3% | -11% | 12% | -7% | 0%
O=S1(=O)N[C@@H](c2ccccc2)COc2cc(Br)ccc21 | . | . | . | 6% | . | .
COc1cccc(-n2nnc3c(=O)n(CC(=O)Nc4ccccc4C)cnc32)c1 | -10% | -26%[1.15 µM] | 16% | 12% | 6% | 0%
COc1cc(OC)c(NS(=O)(=O)c2cc(C(=O)OC(C)C(=O)NC3CC3)c(Cl)cc2Cl)cc1Cl (centres undefined) | 0% | ? | 11µM* | -14% | -11% | 4%
O=C(CSc1nnc(Cc2cccs2)n1-c1ccc(Cl)cc1)NCc1ccc2c(c1)OCO2 | 7.4µM* | 0.93µM* | -10% | 5% | 14% | 2%
COc1ccccc1P(=O)(Cc1ccccc1)c1ccccc1 (centres undefined) | -3% | -5%[0.00184 µM] | 3% | -5% | -2% | 0%
O=C1NC(c2cc3ccccc3nc2Cl)Nc2ccccc21 (centres undefined) | 1.9µM* | 2.9µM* | 10% | -6% | 5% | -3%
O=C(CN1C(=O)NC2(CCCc3ccccc32)C1=O)NCc1ccc(Cl)cc1Cl (centres undefined) | -8% | -17% | . | 3% | 1% | -3%
COc1ccccc1-c1nnc(NC(=O)CSc2nncn2C)s1 | 0% | 155% | -11% | 12% | 7% | 1%
CCc1ccc(Nc2cc(=O)n(C3CCCCC3)c(=O)[nH]2)cc1 | -9% | 0.15µM* | ? | 14% | -6% | -5%
COCCCNC(=O)c1ccc(-n2nc(C(F)(F)F)cc2-c2cccs2)cc1 | . | 12µM* | 7% | 0% | -84% | -13%
SMILES | Pf growth 96h | Pf growth 48h | HCV inhibitor | AMA1-RON2 inh | NS1 inh | SARS PLpro yeast
O=S(=O)(NCc1cn2ccsc2n1)c1ccc(Oc2ccccc2)cc1 | . | 1% | 7.9µM* | -7% | -4% | 3%
OC(CNCCNc1ncccc1C(F)(F)F)COc1ccc(F)cc1 (centres undefined) | ? | ? | 8% | 11% | 4% | 2%
COc1cc(Cl)c(C)cc1NC(=O)CNC(C)c1ccccc1OC (centres undefined) | 9.3µM* | -12% | ? | -22% | . | -8%
Cc1ccc(S(=O)(=O)O[C@@H]2[C@H]([C@@H]3COC(C)(C)O3)O[C@H]3OC(C)(C)O[C@@H]32)cc1 | . | . | . | . | -1% | .
COc1cc(/C=N/NC(=O)CCn2c3ccccc3c3ccccc32)ccc1O | 1% | -5% | 7.9µM* | -7% | 25% | -2%
O=[N+]([O-])c1cccc(/C=N/NC2CCS(=O)(=O)C2)c1 (centres undefined) | 20% | 18% | 15% | 4% | -5% | -1%
CCOC(=O)Cc1csc(NS(=O)(=O)c2ccc(Cl)cc2)n1 | 8.3µM* | ? | 38% | 5% | 10% | -1%
CC(=O)Nc1ccc(S(=O)(=O)NCCC(=O)N2CCCCC2)cc1 | 8% | -22% | 10% | -24% | . | -1%
Cc1ccccc1C(=O)N1CC(=O)Nc2ccc(F)cc2C1c1ccccc1 (centres undefined) | 9% | ? | -11% | -5% | 2% | 2%
Nc1c(Br)cc2c([nH]c(=O)c3ccccc32)c1Br | . | . | ? | -2% | . | .
COc1cccc(COc2cc3ccccc3nc2C)c1 | 69% | 54% | 5.6µM* | 2% | -32% | 0%
COc1ccc2[nH]c(=O)c(CN(CCN3CCCC3)C(=O)Nc3ccccc3Cl)cc2c1 | 22% | ? | -24% | -1% | 1% | -2%
Cc1cc(CNC(=O)CC2C(=O)NCCN2CC(c2ccccc2)c2ccccc2)on1 (centres undefined) | 15µM* | 1% | 12% | 2% | 10% | 1%
Clc1ccc(-n2c(SC/C=C/c3ccccc3)nnc2-c2cccnc2)cc1 | . | 12µM* | ? | -28% | 2% | -13%
CCOC(=O)c1ccc(N/C(=N\S(=O)(=O)c2ccc(F)cc2F)c2ccccc2)cc1 | 6.6µM* | ? | -25% | 2% | -2% | -23%
CN(CC(=O)Nc1ccc(Cl)c(C(F)(F)F)c1)C(=O)Cc1ccsc1 | 0% | ? | ? | -9% | . | 0%
CCN(c1ccccc1)S(=O)(=O)c1ccc(OC)c(NC(=O)Cc2ccccc2OC)c1 | 13µM* | 12µM* | 10µM* | -6% | . | -6%
O=C(CSc1nnc2c(n1)[nH]c1ccccc12)Nc1ccc2c(c1)OCO2 | . | 5% | ? | -4% | 20% | -4%
CCCN1CCN(C(=O)c2c(Cl)cnn2C)CC1 | ? | 15% | 9% | 5% | -9% | -7%
O=C1C(Br)=C(c2ccccc2)C(c2ccccc2)=C1c1ccccc1 | . | . | 6.3µM* | -11% | . | .
